Results published in the supplement of paper PMC6555819.

Assays:
Assay in all cases: PBM binding z-score (relative to random genomic background probes); higher = stronger binding; sequences stand for … in GC…GCGATTGACAGCGTAGAATGAAGG
[1] = system: FXR:RXRa (NR concentration 270 nM, RXRa partner concentration 90 nM)
Outline: (§1)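 Binding z-scores take random background probes as their reference. They come from custom Agilent 4×180K protein-binding microarrays incubated 1 h with ligand-free nuclear receptor dimers, with antibodies against each partner (one per run) detecting binding. Scanned fluorescence was regression-normalized.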

[2] = system: LXRa:RXRa (NR concentration 270 nM, RXRa partner concentration 90 nM)
Outline: as §1

[3] = system: LXRa homodimer (NR concentration 270 nM)
Outline: as §1

[4] = system: LXRb:RXRa (NR concentration 270 nM, RXRa partner concentration 90 nM)
Outline: as §1

[5] = system: LXRb homodimer (NR concentration 270 nM)
Outline: as §1

[6] = system: PPARa:RXRa (NR concentration 270 nM, RXRa partner concentration 90 nM)
Outline: as §1

[7] = system: PPARg:RXRa (NR concentration 180 nM, RXRa partner concentration 90 nM)
Outline: as §1

[8] = system: PPARg:RXRa 270nM:90nM, anti-RXR (NR concentration 270 nM, RXRa partner concentration 90 nM)
Outline: as §1

[9] = system: PPARg:RXRa 30nM:10nM, anti-RXR (NR concentration 30 nM, RXRa partner concentration 10 nM)
Outline: as §1

[10] = system: PPARg:RXRa 90nM:30nM, anti-RXR (NR concentration 90 nM, RXRa partner concentration 30 nM)
Outline: as §1

[11] = system: PPARg:RXRa DBDmut IVT, anti-RXR (DBD mutation: RXRa K156A/R161A, NR concentration 270 nM, RXRa partner concentration 90 nM)
Outline: as §1

[12] = system: PPARg:RXRa IVT, anti-PPARg (NR concentration 270 nM, RXRa partner concentration 90 nM)
Outline: as §1

[13] = system: PPARg DBDmut:RXRa IVT, anti-PPARg (DBD mutation: PPARg1 K132A/R137A, NR concentration 270 nM, RXRa partner concentration 90 nM)
Outline: as §1

[14] = system: PPARg DBDmut IVT, anti-PPARg (DBD mutation: PPARg1 K132A/R137A, NR concentration 270 nM)
Outline: as §1

[15] = system: PPARg homodimer (NR concentration 180 nM)
Outline: as §1

[16] = system: PXR:RXRa (NR concentration 270 nM, RXRa partner concentration 90 nM)
Outline: as §1

[17] = system: PXR homodimer (NR concentration 270 nM)
Outline: as §1

[18] = system: RARa:RXR (NR concentration 270 nM, RXRa partner concentration 90 nM)
Outline: as §1

[19] = system: RARa homodimer (NR concentration 270 nM)
Outline: as §1

[20] = system: RARb:RXRa (NR concentration 270 nM, RXRa partner concentration 90 nM)
Outline: as §1

Sequence	PBM binding z-score [1]	PBM binding z-score [2]	PBM binding z-score [3]	PBM binding z-score [4]	PBM binding z-score [5]	PBM binding z-score [6]	PBM binding z-score [7]	PBM binding z-score [8]	PBM binding z-score [9]	PBM binding z-score [10]	PBM binding z-score [11]	PBM binding z-score [12]	PBM binding z-score [13]	PBM binding z-score [14]	PBM binding z-score [15]	PBM binding z-score [16]	PBM binding z-score [17]	PBM binding z-score [18]	PBM binding z-score [19]	PBM binding z-score [20]
CTAACTAGGTCAAGAGGTCAAAGTCCGCTTCCCG	6.96	6.46	6.71	5.78	2.03	6.55	10.3	8.4	7.88	8.64	8.74	8.7	3.27	2.76	5.39	6.07	2.21	7.15	1.67	5.5
CAAACTAGGTCAAGAGGTGAAAGTCCGCTTCCCG	5.13	3.89	0.764	2.66	0.24	5.8	8.82	7.36	5.81	7.88	8.11	8.63	5.95	5.05	5.72	2.72	0.369	4.83	1.4	4.54
ACTAGCAGGCCTAGGGTCACTCAAGATTAGTCCG	1.77	1.89	-0.469	1.82	-0.871	2.81	1.99	3.41	1.39	2.89	-0.156	0.917	-0.943	-1.16	1.39	2.65	0.0787	3.09	-0.643	2.44
CAAACTAGGTCAAGAGGTCAAAGTGCGCTTCCCG	7.08	6.47	5.76	5.71	2.04	6.59	10.2	8.63	7.04	8.54	8.41	8.51	1.86	0.825	5.5	6.13	2.6	7.48	2.21	5.47
TCTAGTTGGTCAAAGGTCGCACACTCGAAATGCG	2.96	2.82	0.642	2.92	0.553	5.33	10.3	9.2	10.5	10.8	3.09	5.25	1.76	1.51	4.25	3.78	0.71	5.01	1.36	3.29
ATATGTAGGTTAGTTGGGGTCATTCAGACTAGGC	5	6.61	5.82	5.76	1.94	5.47	5.44	5.32	2.72	4.54	6.81	5.83	2.02	2.15	3.78	6.79	7.04	5.99	2.35	3.21
CCTACTGGCCCATTCAGAGGTCATTGATCATATG	2.81	4.4	6.69	3.76	0.83	3.28	0.571	1.44	0.377	1.09	-0.184	0.996	-0.258	-0.298	2.98	4.67	2.7	4.14	1.58	2.81
AGAATGAGGTTATTGAGATCAGGGAATTGCGGTC	2.32	1.71	0.125	1.34	-0.146	2.79	1.67	2.07	0.258	1.31	3.5	2.93	0.606	0.563	0.709	1.57	0.864	1.84	0.342	1.63
TCTCGGGGGACACGAAGGTCAGAGCTTTCCAGAG	2.9	2.88	0.575	4.36	6.23	3.77	1.86	3.73	3.31	3.45	2.39	3.51	2.53	5.36	2.05	3.27	1.24	3.29	0.556	3.73
TGTGAAAGTTCAAAGGTAACGTAAGTATCCACAC	6.55	5.73	4.61	4.36	2.11	5.49	6.77	6.84	4.1	6.25	-0.131	3.37	1.69	1.46	2.73	5.64	4.19	6.09	1.81	4.74
AGAATGAGGTTACCAATGATCAGGGAAACGCTTG	1.77	3.21	-0.495	1.67	-0.399	3.33	2.55	2.4	1.21	1.7	3.69	3.24	1.14	0.416	0.494	1.05	-0.11	1.83	0.362	2.03
GGAATGAGGGCAAAGTTGATAGCATCTGTCGACG	1.58	1.26	-0.314	1.11	-0.0126	4.51	7.74	7.45	6.47	8.36	5.52	4.71	1.48	0.0505	0.811	1.43	0.53	1.95	0.171	2.36
AATACAGGGTCATCGTAGGCCAGAATACGCACAG	7.14	6.31	2.07	4.74	1.07	5.64	6.6	5.68	2.64	4.45	2.86	4.2	1.53	0.878	1.87	4.6	0.787	4.56	1.11	4.31
GCAGACAGGTGAAACGGAGGTAACTCAGGGTGGC	-0.223	0.247	-0.497	-0.0336	-0.922	0.977	0.646	0.393	-0.282	0.0488	1.09	0.463	-0.413	-1.08	-0.308	0.0496	-0.337	0.668	-0.627	0.729
TCGACTAGGTTAGTCGGGGCATTCAGCCAACATA	-0.0811	-0.0624	-0.672	-0.0911	-0.943	0.668	0.144	1.05	1.49	1.12	2.49	2.12	-0.552	-0.496	-0.609	0.117	-0.422	0.0483	-1.11	0.662
